AHR activator: activators of human aryl hydrocarbon receptor. AHR-responsive luciferase reporter cells, luminescence. AID 2796. 2.5% of 320,000 active. P35869. activation, % at 5 µM; in the data active = activation above about 47%
APOBEC3G inh: inhibitors of human APOBEC3G DNA deaminase | 0.28% of 330,000 active | inhibition, % at 20 µM | AID 493012 | recombinant A3G, ssDNA deamination FAM/TAMRA fluorescence;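 active = inhibition of at least 40% at 20 µM, with no more than 30% in the related APOBEC3A deaminase screen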
Target sequence (Q9HC16 whole entry, looked up): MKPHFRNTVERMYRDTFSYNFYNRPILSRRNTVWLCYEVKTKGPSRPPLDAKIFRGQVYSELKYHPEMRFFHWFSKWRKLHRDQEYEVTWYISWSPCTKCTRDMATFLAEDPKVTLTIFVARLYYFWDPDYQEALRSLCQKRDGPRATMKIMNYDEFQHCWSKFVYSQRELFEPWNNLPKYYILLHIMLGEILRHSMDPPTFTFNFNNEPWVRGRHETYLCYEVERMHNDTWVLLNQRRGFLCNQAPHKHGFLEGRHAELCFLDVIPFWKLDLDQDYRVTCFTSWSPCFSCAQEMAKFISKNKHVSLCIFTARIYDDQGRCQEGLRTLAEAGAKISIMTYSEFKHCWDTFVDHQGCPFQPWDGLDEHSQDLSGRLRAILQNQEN
APOBEC3A inh: inhibitors of human APOBEC3A DNA deaminase; P31941; recombinant A3A, FAM/TAMRA ssDNA deamination fluorescence; inhibition, % at 20 µM; 0.41% of 330,000 active; AID 493011;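 active = at least 40% inhibition at 20 µM here, with at most 30% in a related deaminase screen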
Target sequence (P31941 whole entry, looked up): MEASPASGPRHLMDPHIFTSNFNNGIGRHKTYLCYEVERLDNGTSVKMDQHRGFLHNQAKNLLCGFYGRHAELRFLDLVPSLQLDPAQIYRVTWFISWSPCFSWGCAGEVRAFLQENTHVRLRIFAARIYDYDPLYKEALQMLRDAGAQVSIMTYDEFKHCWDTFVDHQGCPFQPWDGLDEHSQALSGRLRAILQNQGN
NTR1 ag: activates human neurotensin receptor 1 | P30989 | NTR1-U2OS beta-arrestin-GFP spot imaging, agonist mode | activation, % at 20 µM | 0.17% of 330,000 active | AID 493036;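 active = activation at or above 40% of the spot to cytoplasm intensity ratio, with at least 20 cells analyzed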
NTR1 ag conf: NTR1 (human) agonism, confirmed. shares compounds with NTR1 ag. activation, % at 20 µM. NTR1-U2OS beta-arrestin-GFP translocation imaging. 38% of 480 active;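 active = mean activation at 20 µM of at least 40%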
A number is an active result; - = inactive; . = no result given. Only some compounds are listed: those with a hit (about 3.2% of all), similar ones and a draw of the others.

SMILES	AHR activator	APOBEC3G inh	APOBEC3A inh	NTR1 ag	NTR1 ag conf
COc1cc(C(=O)/C=C/c2cccnc2)c([N+](=O)[O-])cc1OC	-	-	-	42	47
CC1(C)CC(=O)C(C(C2=C(O)CC(C)(C)CC2=O)c2ccc(Br)s2)C(=O)C1 (configuration not stated)	-	-	-	59	45
C/C=C\C(=O)Nc1cccc(C2=NOC3(C2)C[C@@H](C(N)=O)N(C(=O)C2(C)CC2)C3)c1 (some centres not stated)	-	-	-	-	.
C[C@@H](NC(=O)c1[nH]cnc1C(=O)Nc1ccc(Cl)cc1)c1ccccc1	-	-	-	44	54
Cc1ccc(/C=N/N2CCN(c3ccccc3)CC2)cc1	-	-	-	-	.
Cc1ccc(S(=O)(=O)Nc2ccc3c4c(cccc24)CC3)c(C)c1	-	-	-	41	-
COc1cccc(/C=C/C(=O)c2ccc(C)c([N+](=O)[O-])c2)c1	-	-	-	66	-
Cc1ccsc1/C=C1\Oc2cc(OCC(=O)c3ccccc3)ccc2C1=O	-	-	-	-	.
CCCCCn1c(N2CCC(Cc3ccccc3)CC2)nc2c1c(=O)[nH]c(=O)n2C	-	-	-	41	50
CCCCNc1c(-c2ccc(OC)c(SC(C)CC)c2)nc2ccc(C)cn12 (configuration not stated)	-	-	-	51	72
O=C1c2ccc(Cl)cc2S(=O)(=O)c2cccc(C(=O)N3CCC(Cc4ccccc4)CC3)c21	-	-	-	52	80
Cc1nc(NC(=O)c2c(-c3ccccc3Cl)noc2C)sc1C	-	-	-	-	.
CC(C)C[C@@H](CO)N1CCN(Cc2ccc([N+](=O)[O-])cc2)CCC1=O	-	-	-	-	.
O=[N+]([O-])c1ccc(-c2cnc(SC(c3ccccc3)c3ccccc3)[nH]2)cc1	-	-	-	54	-
O=C(COC(=O)/C=C/C(=O)OCC(=O)NC12CC3CC(CC(C3)C1)C2)NC12CC3CC(CC(C3)C1)C2	-	-	-	85	40
CCCCCCOc1ccc(NC(=O)CC2C(=O)N(CC)C(=S)N2Cc2ccco2)cc1 (configuration not stated)	-	-	-	40	-
CN(C)c1ccc(-n2cccc2/C=C/[N+](=O)[O-])cc1	-	-	-	63	66
CC(C)(C)c1nc(NC(=O)Nc2ccccc2)sc1Br	-	-	-	44	-
O=S(=O)(c1ccc(N2CC=C(c3ccccc3)CC2)nc1)N1CCCC1	-	-	-	50	-
COc1ccc(C=C2C=C(C(C)(C)C)C(=O)C(C(C)(C)C)=C2)cc1OC	-	-	-	41	-
Cc1ccc(C(=O)Nc2ncn[nH]2)cc1	-	-	-	-	.
COc1ccc(CCNC(=O)CCCN2C(=O)C(c3ccccc3)Oc3cccnc32)cc1OC (configuration not stated)	-	-	-	-	.
O=C(NCCc1cccc(Cl)c1)c1cccc([N+](=O)[O-])c1	-	-	-	-	.
C[C@@H]1CN([C@H](C)CO)C(=O)c2cc(NS(=O)(=O)c3ccc(F)cc3)ccc2O[C@@H]1CN(C)Cc1ccc(Cl)c(Cl)c1	-	-	-	-	-
Cn1cc([N+](=O)[O-])c(C(=O)Nc2nc(-c3ccc(Cl)cc3)cs2)n1	-	-	-	49	71
SMILES	AHR activator	APOBEC3G inh	APOBEC3A inh	NTR1 ag	NTR1 ag conf
Fc1ccc(-n2nnnc2-c2cnc(-c3cccs3)nc2C(F)(F)F)cc1	-	-	-	49	67
Cc1ccc(-n2nnc3c(=O)oc4ccccc4c32)cc1	-	-	-	58	-
O=C(Nc1ccc(Cl)cc1)c1nc[nH]c1C(=O)NCc1ccccc1	-	-	-	50	-
CN(C)S(=O)(=O)c1ccc(S(=O)(=O)NCc2cccs2)cc1	-	-	-	42	-
Cc1nnc(-c2cccc(Br)c2)c2cn(-c3cccc(Br)c3)nc12	-	-	-	-	.
CCc1nn2c(N)c(/C=C3\C=Nc4ccccc43)c(=O)nc2s1	-	-	-	-	.
Cc1ccc(NC(=O)COC(=O)c2nn(C)c(=O)c3ccccc23)cc1F	-	-	-	-	.
COc1ccc(C(=O)C(O)C(c2ccc(C)cc2)N2CCOCC2)cc1OC (configuration not stated)	-	-	-	-	.
CC(=O)Nc1ccc(S(=O)(=O)NCC(=O)NC(C)c2ccc(S(N)(=O)=O)cc2)cc1 (configuration not stated)	-	-	-	-	.
c1csc(-c2csc(-c3cccs3)n2)c1	-	-	-	-	.
CN(C)c1ccc(P(=O)(Nc2ccccc2)N2CCOCC2)c(NC(=O)c2cccs2)c1 (configuration not stated)	-	-	-	-	.
N#Cc1cccc(C(=O)OCC(=O)c2ccc3c(c2)NC(=O)CO3)c1	-	-	-	-	.
CCc1ncc(CN2CCC(C(=O)Nc3cccc(-c4cscn4)c3)CC2)cn1	-	-	-	-	.
O=C(Nc1ccc(Cl)c(C(F)(F)F)c1)NC1CC2CCCC(C1)N2Cc1ccccc1 (configuration not stated)	-	-	-	44	-
CCOc1ccc(/C=C/[N+](=O)[O-])c2ccccc12	-	-	-	80	66
COC(=O)c1ccc(/C=N/NC(=O)C2CC(=O)N(c3ccc(OC)cc3)C2)cc1 (configuration not stated)	-	-	-	-	.
Cc1cccc(Nc2nc(-c3ccccn3)cs2)n1	-	-	-	-	.
O=C(O)c1ccc(S(=O)(=O)c2ccc3c(c2)C(=O)N(NC(=O)c2cccnc2)C3=O)cc1	-	-	-	-	.
CC1C/C(=N/NC(=O)c2ccc(CSc3nc4ccccc4[nH]3)cc2)CC(C)(C)C1 (configuration not stated)	-	-	-	-	.
CCOC(=O)COc1ccc(/C=C/[N+](=O)[O-])c(OCC(=O)OCC)c1	-	-	-	74	69
C[C@H](NC(=O)c1[nH]cnc1C(=O)Nc1ccc(Cl)cc1)c1ccccc1	-	-	-	51	-
COc1ccc(-n2cc(CN3CCCC3)c(-c3cccc(F)c3)n2)cc1	-	-	-	-	.
COC(=O)c1c(NC(=O)COC(=O)c2ccc(O)cc2)sc2c1CCCCC2	-	-	-	43	-
CC(C)Cn1c(N)c(C(=O)COC(=O)c2cc(S(=O)(=O)N3CCOCC3)ccc2Br)c(=O)n(C)c1=O	-	-	-	-	.
COCc1ccc(C(=O)NC2CCCc3c2cnn3-c2ccc(C)c(C)c2)o1 (configuration not stated)	-	-	-	-	.
COc1ccc(/C=C/C(=O)c2ccc(C)c([N+](=O)[O-])c2)cc1O	-	-	-	43	-
COc1ccc(C(CNC(=O)c2cncc(Br)c2)N(C)C)cc1 (configuration not stated)	-	-	-	-	.
O=C(OC1CCOC1=O)C1CCN(S(=O)(=O)c2c(Cl)cccc2Cl)CC1 (configuration not stated)	-	-	-	-	.
O=C(/C=C/c1ccc(OCCCF)cc1)Nc1ccnc(-c2ccncc2)n1	-	-	-	56	-

Source: PubChem (several laboratories)
